High-throughput results: PubChem BioAssay, several laboratories
esBAF inh: Bmi1 luciferase reporter increase in mESCs, primary screen, esBAF inhibitor project, mouse ES cells, Bmi1 luciferase knock-in, single point | 24 h; 100% = twice the neutral-well signal | reporter increase, % at 12.5 µM | hit rate 2% among 350,000 | AID 602393, 2012; in the data active = activation above about 40%; inconclusive = no clear call, values can overlap the other calls;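 also: 0% = median of the plate's neutral control wells and 100% = double that signal; a rise in the Bmi1 reporter signal indicates esBAF inhibition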
Gli-Sufu block: Gli-Sufu pathway antagonists, primary screen, luciferase luminescence, Sufu-KO-LIGHT cells, uHTS. Sufu-KO-LIGHT fibroblasts, Gli luciferase reporter luminescence. AID 588413, 2011. hit rate 0.74% among 340,000. inhibition, % at 5 µM;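 active = inhibition above about 55%, limit read from the data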;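 also: 0% = DMSO-treated cells and 100% = wells with medium but no cells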
SMARCA2 activ: SMARCA2 (BRM) function activators, primary screen, cell-based, luminescence, high throughput. MG213 cells, MMTV-luciferase reporter, dexamethasone, overnight. activation, % at 9.1 µM. hit rate 1% among 370,000. AID 652017, 2013; in the data active = activation above about 7.8%;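 also: 0% = vehicle wells and 100% = reference activator wells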
697 NFkB inh: inhibitors of PMA/ionomycin-induced NF-kB reporter, 697 cells, primary screen, B-cell NF-kB inhibitor project, cell-based, luminescence, uHTS; 697 B-cell NF-kB luciferase reporter, 16 h; inhibition, % at 4 µM; hit rate 0.33% among 330,000; AID 435022, 2010; in the data active = inhibition above about 35%
Jurkat NFkB inh: inhibitors of induced NF-kB luciferase reporter, primary screen, TCR NF-kB activation inhibitor project, cell-based, luminescence, uHTS; Jurkat, PMA/ionomycin-induced NF-kB luciferase reporter; inhibition, % at 4 µM; hit rate 0.53% among 330,000; in the data active = inhibition above about 50%
SMARCA2 act conf: SMARCA2 (BRM) function activators, confirmation, cell-based, luminescence, triplicate; AID 652260, 2013; MG213 cells, MMTV-luciferase with dexamethasone, overnight; MG213 cells expressing E1A, Rb sequestered; DMSO wells 0%, reference activator 100%; hit rate 30% among 3,500; shares compounds with SMARCA2 activ; activation, % at 9.1 µM;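 active = activation above its plate's cutoff, the mean activation of tested wells plus 3 SD, cut at about 7.9% in these data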
VP16 Luc act: GAL4-VP16 luciferase reporter activation, counter-screen for SMARCA2 (BRM) activator project, cell-based, pG5luc, luminescence, high throughput | hit rate 41% among 3,500 | shares compounds with SMARCA2 activ | HEK293 GAL4-VP16 pG5luc reporter; scaled: DMSO wells 0%, SAHA wells 100% | AID 686939, 2013 | activation, % at 9.1 µM;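 active = activation above the solvent-only control well mean plus 3 SD, averaged across control plates, cut at about 5.2% in these data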
Active calls of the source: *; ? = inconclusive; nt = no result shown. Sampled rows, rich in hits. Any-hit rate of the full collection: about 3.3%.

SMILES | esBAF inh | Gli-Sufu block | SMARCA2 activ | 697 NFkB inh | Jurkat NFkB inh | SMARCA2 act conf | VP16 Luc act
Cn1cnnc1SCC(=O)Nc1ccc2nc(SCc3ccccc3F)sc2c1 | 64.3* | -72.8 | 9.9* | -145.7 | -88.5 | 3.4 | 9.0*
CC1=Nc2cc([N+](=O)[O-])ccc2NC(C)(C)C1 | 20.9 | 4.9 | 10.8* | 7.0 | -0.1 | 6.2 | 2.1
CCOC(=O)c1c(C)oc2c1cc(O)c1ccccc12 | nt | 4.8 | 8.1* | -5.1 | 2.7 | 9.8* | 12.9*
COc1ccc(CN(C)C[C@@H]2Oc3ccc(NC(=O)CCC(F)(F)F)cc3C(=O)N([C@@H](C)CO)C[C@@H]2C)cc1 | 2.3 | nt | nt | nt | nt | nt | nt
CCCCOC(=O)Nc1nnc(C(C)C)s1 | nt | -71.4 | 8.0* | -86.6 | -32.4 | 8.6* | 10.0*
CO[C@H]1CN(C)C(=O)c2ccc(NC(C)=O)cc2OC[C@@H](C)N(C(=O)CN(C)C)C[C@H]1C | -3.4 | nt | nt | nt | nt | nt | nt
COc1ccc(S(=O)(=O)N(C)C[C@@H]2OCCCC[C@H](C)Oc3ccc(NC(=O)Nc4cccc5ccccc45)cc3C(=O)N([C@H](C)CO)C[C@H]2C)cc1 | 0.7 | nt | nt | nt | nt | nt | nt
Cc1[nH]c2ccc(C(=O)NC3CCCC3)cc2c1C | 27.7 | -32.6 | 3.7 | 0.9 | -16.6 | nt | nt
CO[C@H]1CN(C)C(=O)c2ccc(NC(C)=O)cc2OC[C@@H](C)N(C(=O)C2CC2)C[C@H]1C | -1.8 | nt | nt | nt | nt | nt | nt
COc1ccc(NC(=O)Nc2ccc3c(c2)C(=O)N([C@@H](C)CO)C[C@@H](C)[C@H](CN(C)C)OCCCC[C@H](C)O3)cc1 | -2.0 | nt | nt | nt | nt | nt | nt
O=C(NCc1ccco1)c1noc2c1CCCCC2 | 34.2 | -25.8 | 10.4* | -5.2 | -9.9 | 4.3 | 0.6
C[C@H](NC(=O)C[C@H]1C=C[C@@H](NC(=O)C2CCC2)[C@H](CO)O1)c1ccccc1 | -7.0 | nt | nt | nt | nt | nt | nt
CN(C)CC(=O)Nc1ccc2c(c1)[C@H]1C[C@H](CC(=O)NCCN3CCCCC3)O[C@@H](CO)[C@H]1O2 | 0.5 | nt | nt | nt | nt | nt | nt
Nc1ccc2c(c1)C(=O)c1cc(N)c(Cl)cc1-2 | 28.0 | -3.6 | 10.6* | nt | nt | 10.9* | 2.9
CC1CCN(CCc2nc3cc(NC(=O)NC4CCCCC4)ccc3n2C)CC1 | 23.0 | 0.3 | 8.5* | -3.0 | -9.4 | 4.4 | 1.1
CCN1CCN(c2cc(C)c3cc(NC(=S)N4CCN(c5ccccc5)CC4)ccc3n2)CC1 | -3.3 | 1.6 | 9.1* | -20.4 | -15.2 | 25.9* | 1.4
Cc1ccc(Cn2nnnc2CN2CCC(O)(c3ccc(F)cc3)CC2)cc1 | 6.4 | 5.0 | 10.6* | 1.7 | 1.5 | -3.3 | -1.7
CCOC(=O)CSc1nc2ccc(NC(C)=O)cc2s1 | -6.0 | 16.2 | -1.2 | 14.4 | -3.0 | nt | nt
CC(=O)Nc1cc(C)c(S(C)(=O)=O)c(C)c1 | nt | 6.8 | 8.1* | 2.9 | 5.0 | -1.6 | 2.2
CO[C@@H]1CN(C)C(=O)c2ccc(NS(=O)(=O)c3cccc(F)c3)cc2OC[C@H](C)N(Cc2cc(F)ccc2F)C[C@H]1C | 0.5 | nt | nt | nt | nt | nt | nt
Cc1cc(C(=O)NCc2ccco2)on1 | 1.4 | -6.0 | 5.4 | -5.7 | -12.6 | nt | nt
O=C(C[C@@H]1CC[C@H]2[C@@H](COC[C@@H](O)CN2Cc2cc(F)ccc2F)O1)NCc1ccc(Cl)cc1 | 0.9 | nt | nt | nt | nt | nt | nt
C/C(=N/NC(=O)c1ccc(Cl)cc1Cl)c1cccnc1 | 13.7 | -6.3 | nt | -8.5 | 9.7 | nt | nt
CS(=O)(=O)Nc1ccc(C2=NN(S(C)(=O)=O)C(c3ccc4c(c3)OCO4)C2)cc1 (configuration not stated) | nt | -74.7 | 10.1* | -79.7 | -28.1 | 15.6* | 6.6*
Cc1cnc(NC(=O)CN2CCN(c3ccccn3)CC2)s1 | nt | -32.6 | 12.3* | 24.1 | 3.6 | 21.7* | 0.7
SMILES | esBAF inh | Gli-Sufu block | SMARCA2 activ | 697 NFkB inh | Jurkat NFkB inh | SMARCA2 act conf | VP16 Luc act
C[C@@H]1CCCCO[C@@H](CN(C)C(=O)c2ccccc2)[C@H](C)CN([C@@H](C)CO)C(=O)c2cc(NC(=O)CCCN(C)C)ccc2O1 | -1.0 | nt | nt | nt | nt | nt | nt
O=C(NNC(=O)c1ccccc1Cl)c1ccncc1 | -2.1 | 0.4 | 8.7* | -11.9 | -19.5 | -3.6 | 0.2
CCOC(=O)Cc1c(C)nc2c(-c3cccc(Br)c3)cnn2c1C | nt | -2.1 | -2.7 | -25.6 | 19.2 | nt | nt
CCCCN(CC)CCCNC(=O)c1cc2c(=O)n(CC)c3ccccc3c2s1 | 8.0 | 38.6 | 13.9* | 22.0 | -10.4 | 3.4 | 8.1*
Cc1ccc2cc3c(N)c(C(=O)N4CCOCC4)sc3nc2c1 | nt | -66.0 | 9.5* | -20.3 | -18.2 | 14.2* | 13.9*
Cc1ccc(N2C(S)=C(C#N)C(=O)NC2c2cccs2)cc1 (configuration not stated) | nt | 20.6 | 8.0* | 5.3 | -2.7 | 2.2 | 0.4
C[C@@H]1CN([C@H](C)CO)C(=O)c2cc(NC(=O)Cn3cnnn3)ccc2O[C@H]1CN(C)Cc1ccc(C(F)(F)F)cc1 | -2.7 | nt | nt | nt | nt | nt | nt
COCC(=O)N(C)C[C@@H]1Oc2cc(C#C[C@H](C)O)ccc2S(=O)(=O)N([C@@H](C)CO)C[C@H]1C | -14.7 | nt | nt | nt | nt | nt | nt
O=[N+]([O-])c1ccc(F)cc1OCc1nc(-c2cccs2)no1 | nt | -93.3 | -0.2 | nt | nt | nt | nt
N#CCCN(C(=O)CSc1ccc2c(c1)OCCO2)c1ccccc1 | -1.2 | 3.0 | -4.2 | 3.6 | 1.2 | nt | nt
CNC(=O)C[C@H]1CC[C@H]2[C@H](COc3ccc(NC(=O)NCc4ccccc4)cc3C(=O)N2C)O1 | -2.9 | nt | nt | nt | nt | nt | nt
Cc1cc(/C(N)=N/OC(=O)c2ccccc2Cl)no1 | nt | -78.4 | 8.6* | -212.1 | -120.8 | 12.2* | 11.1*
O=C(Nc1ccc2c(c1)OCCO2)C(=S)NCc1ccccc1 | nt | -17.3 | 9.7* | -1.6 | -25.3 | 4.5 | 3.6
O=C(NC1CCCC1)C(c1ccc(F)cc1)N1CCC(O)(c2ccc(Cl)cc2)CC1 (configuration not stated) | nt | nt | 12.8* | nt | nt | -0.8 | -0.8
CCC(=O)Nc1ccc2c(c1)ncn2-c1ccc(C)cc1 | 49.4* | -70.3 | 8.6* | -109.5 | -73.7 | 5.7 | 8.7*
Cc1cc(C)cc(NC(=O)C2CCCN(c3ncccn3)C2)c1 (configuration not stated) | -1.5 | -5.3 | -0.6 | 9.3 | 12.1 | nt | nt
